# hgDAF-12 ag – H. glycines DAF-12 receptor agonists, primary screen, cell-based, luminescence, HEK293, GAL4 fusion, UAS-luciferase. HEK293 GAL4-hgDAF12 UAS-luciferase reporter, agonist luminescence; normalized to butyrate control. 1.8% of 370,000 active. Nuclear hormone receptor DAF-12 (Heterodera glycines), GAL4 fusion. AID 687014, 2013. activation, % at 6.8 µM;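 active means activation above a cutoff set at the mean of all screened compounds plus 3 SD, cut at about 10% in these data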
# DAX1 inh-1 – DAX1 (NR0B1) inhibitors, primary screen, cell-based, HEK293, Gal4-DAX1, luciferase luminescence; Nuclear receptor subfamily 0 group B member 1 (Homo sapiens), P51843; HEK293 Gal4-DAX1 luciferase reporter; inhibition, % at 6.75 µM; 0.99% of 340,000 active; AID 504766, 2011;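 active means inhibition above the mean over all tested compounds plus 3 SD, cut at about 4.2% in these data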;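 further: inhibition shows as a rise in luminescence from relieved DAX1 repression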
# Target sequence (P51843 207-470 limits assumed): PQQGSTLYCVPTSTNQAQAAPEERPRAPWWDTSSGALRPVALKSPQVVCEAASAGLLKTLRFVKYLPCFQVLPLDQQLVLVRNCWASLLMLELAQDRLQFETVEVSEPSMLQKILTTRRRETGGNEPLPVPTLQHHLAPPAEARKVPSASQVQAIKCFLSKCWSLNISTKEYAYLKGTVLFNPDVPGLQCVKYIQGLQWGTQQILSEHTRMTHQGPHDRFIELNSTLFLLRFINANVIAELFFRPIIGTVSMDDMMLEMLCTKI
# hcDAF12 agonist – H. contortus DAF-12 nuclear receptor activators, primary screen, cell-based, luminescence, HEK293, lit1-tk-luc reporter; HEK293 hcDAF-12 lit1-tk-luc reporter; 0% DMSO, 100% Δ7-dafachronic acid; activation, % at 6.8 µM; 1.4% of 370,000 active; AID 652067, 2013;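 active means activation above the mean of all tested compounds plus 3 SD, cut at about 5.5% in these data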
# DAX1 inh-2 – DAX1 (NR0B1) inhibitors on StAR promoter, primary screen, cell-based, luminescence, SF-1 (NR5A1), full-length DAX-1; HEK293T StAR-luciferase reporter, SF-1/DAX-1 repression relief; inhibition, % at 6.8 µM; 1.1% of 370,000 active; AID 652010, 2013;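 active means inhibition above the mean over all tested compounds plus 3 SD, cut at about 3.6% in these data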;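 further: higher inhibition means more luminescence from relief of DAX-1 repression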
# ssDAF-12 act – S. stercoralis DAF-12 nuclear receptor activators, primary screen, cell-based, luminescence, HEK293, GRIP1 co-expression, lit1-tk-luc. Nuclear hormone receptor DAF-12 (Strongyloides stercoralis). HEK293 ssDAF-12/GRIP1 lit1-tk-luc reporter; % of 3 µM dafachronic acid response. activation, % at 6.8 µM. 1% of 370,000 active;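 active means activation above the mean over all tested compounds plus 3 SD, cut at about 0.9% in these data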
# AHR activator – AHR activators, primary screen, cell-based, luminescence, luciferase reporter, human. Aryl hydrocarbon receptor (Homo sapiens), P35869. AHR-responsive luciferase reporter cells. activation, % at 5 µM. 2.5% of 320,000 active; in the data active means activation above about 47%
# AHR act cf – AHR activators, confirmation, cell-based, luminescence, luciferase reporter, human | shares compounds with AHR activator | human cells, AHR-responsive luciferase reporter | activation, % at 9 µM | 87% of 2,300 active | AID 2845, 2010; in the data active means activation above about 49%;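 further: HepG2 hepatoma cells carrying a DRE-driven firefly luciferase reporter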
# PXR act counter – human PXR activators, counter-screen for AHR activator project, cell-based, luciferase luminescence. shares compounds with AHR activator. cell-based PXR reporter. activation, % at 11.6 µM. 88% of 2,300 active. AID 434939, 2010; in the data active means activation above about 11%;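 further: human hepatoma DPX-2 cells expressing full-length human PXR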
# Hits are given with their value; – = inactive; · = no result given. An excerpt weighted towards active compounds, which were near 5.7% of everything screened.
SMILES,hgDAF-12 ag,DAX1 inh-1,hcDAF12 agonist,DAX1 inh-2,ssDAF-12 act,AHR activator,others
Cc1nc2ccc(Cl)cc2c(=O)n1-c1ccc([N+](=O)[O-])cc1,–,–,–,–,–,140,AHR act cf=–;PXR act counter=11
CN(C)c1ccc([N+](=O)[O-])c([N+](=O)[O-])c1,–,4.4,–,–,–,·,
NC(Cc1ccccc1)c1csc(Nc2ccccn2)n1 (stereo not drawn),11,·,–,–,–,·,
COc1cc2c(cc1OC)-c1c3c(cc4c1[C@@H](C2)N(C)CC4)OCO3,–,–,–,–,–,55,
CCOCCN1CCN(c2nnc3n2-c2ccc(Cl)cc2C(c2ccccc2Cl)=NC3)CC1,–,–,–,–,–,–,
CC(=NCc1ccc2c(c1)OCO2)c1c(O)n(C)c(=O)n(C)c1=O,–,–,–,–,–,58,
CCOC(=O)c1c(C)n(Cc2ccccc2)c2ccc(OCC(O)Cn3nc(C)cc3C)cc12 (stereo not drawn),–,–,–,–,–,55,
CCC(=NCc1ccc2c(c1)OCO2)c1c(O)n(C)c(=O)n(C)c1=O,–,–,–,–,–,–,
NC(Cc1ccc(Cl)cc1)c1csc(Nc2ccccn2)n1 (stereo not drawn),–,·,–,–,–,·,
COC(=O)c1c(C)[nH]c(C(=O)C(Cc2ccccc2)N(C)C)c1C (stereo not drawn),–,–,6.4,–,–,–,
CCC(CC)C(=O)NC1CCSC1=O (stereo not drawn),–,–,–,–,–,–,
O=C(O)[C@H]1NC[C@H]2C[C@H]21,–,4.8,–,–,–,–,
Brc1ccc2[nH]cc(/C=N/N3CCCCC3)c2c1,–,–,–,–,–,83,AHR act cf=–;PXR act counter=22
CN1CCCN(C(=O)COc2ccc(Br)cc2)CC1,–,–,–,–,–,–,
CC/C(=N\NC(=O)c1ccccc1Cl)c1c(O)n(C2CCCCC2)c(=O)[nH]c1=O,–,–,–,–,–,–,
O=C1CN=C(c2ccc(Br)cc2)c2oc3ccccc3c2N1,–,–,–,–,–,82,AHR act cf=108;PXR act counter=29
Cc1c(Cl)cccc1NC(=S)N1CC2CC(C1)c1cccc(=O)n1C2 (stereo not drawn),–,–,–,–,–,–,
Nc1c(C(=O)NCc2ccco2)c2nc3ccccc3nc2n1Cc1ccccc1,–,–,–,–,–,–,
CN1CCN(c2nc3c(c(=O)[nH]2)CCC3)CC1,–,–,–,–,–,–,
O=C1NC(=O)N(Cc2ccco2)C(=O)/C1=C\c1cccn1CCOc1ccc(Cl)cc1,–,–,–,–,–,–,
CCOC(=O)[C@]12Cc3cc(C)ccc3[C@H]1N(C(C)C)C(=O)c1ccccc12,–,·,–,4.2,–,·,
Cc1cnc(-n2c(=S)[nH]c3ccccc3c2=O)s1,–,–,–,–,–,124.7,AHR act cf=137.5;PXR act counter=19.5
COCC(C)OC(=O)c1c(N)n(Cc2ccco2)c2nc3ccccc3nc12 (stereo not drawn),–,–,–,–,–,63,
O=NN(CCF)C(=O)NC1CCC(=O)NC1=O (stereo not drawn),–,·,–,–,–,·,
O=C1CN=C(c2ccc(F)cc2)c2oc3ccccc3c2N1,–,–,–,–,–,–,
SMILES,hgDAF-12 ag,DAX1 inh-1,hcDAF12 agonist,DAX1 inh-2,ssDAF-12 act,AHR activator,others
Oc1c(Cl)c(Cl)c(Cl)c(Cl)c1Cl,–,–,–,–,–,79,
CC(=O)N1N=C2C3CCN(CC3)C2C1c1ccc(F)cc1 (stereo not drawn),–,–,–,–,–,–,
C(=N\NC1=NCCCCC1)/c1c[nH]c2ccccc12,–,–,–,–,–,–,
CCOC(=O)c1c(N)n(Cc2ccco2)c2nc3ccccc3nc12,–,–,–,–,–,75,
Cc1nn(Cc2ccccc2Cl)c(C)c1C(=O)OCC(=O)N1CC(C)OC(C)C1 (stereo not drawn),–,–,–,–,–,52,
CCC(=O)Nc1ccc(Cl)c(Cl)c1,–,–,–,–,–,·,
CCOC(=O)[C@]12Cc3cc(OC)ccc3[C@H]1N(C1CCCCC1)C(=O)c1cc(OC)ccc12,–,·,–,–,–,·,
Nc1c2c(nc3ccccc13)CCN(Cc1ccccc1)C2,–,–,6.1,–,–,–,
CC(=O)Nc1ccccc1C(=O)OCc1ccccc1F,–,–,–,–,–,–,
CC1[C@H]2Cc3ccc(O)cc3[C@]1(C)CCN2CCc1ccccc1 (stereo partly drawn),–,–,–,–,–,–,
O=C(Nc1ccc(Cl)cc1)Nc1nccs1,11,–,–,–,–,–,
O=C(Nc1nccs1)C(Cl)(Cl)Cl,–,–,–,–,–,–,
Cc1nc2cc([N+](=O)[O-])ccc2c(=O)n1-c1ccc(Br)cc1,–,–,–,–,–,87,AHR act cf=–;PXR act counter=11
CCC1C=CC=CC[C@H](C)[C@@H](O)[C@](C)(O)C(=O)[C@@H](C)[C@H](O)[C@@H](C)C(=O)[C@H](C)[C@@H](O)[C@H](C)C=CC(=O)OC2[C@@H](C)C(CC1)OC1(CC[C@@H](C)C(C[C@H](C)O)O1)[C@@H]2C (stereo partly drawn),·,·,·,·,·,–,
CCC1(O)CCC2C3CCC4=CC(=O)CCC4C3CCC21CC (stereo not drawn),–,–,–,–,–,·,
CC[n+]1c(-c2ccccc2)c2cc(N)ccc2c2ccc(N)cc21,–,–,–,–,–,·,
CC1CCN(CC(=O)c2ccccc2Cl)CC1,11,–,–,–,–,–,
COc1ccc(OC)c(N2C(=O)NC(=O)C3(Cc4cc(C)ccc4N(C)C3)C2=O)c1 (stereo not drawn),–,–,–,–,–,–,
CCOC(=O)[C@]12Cc3ccccc3[C@H]1N(C)C(=O)c1cc(OC)ccc12,–,·,–,3.7,–,·,

# Screening results: PubChem BioAssay, The Scripps Research Institute Molecular Screening Center
